This note sets out measurements from PubChem BioAssay (EPA / NIEHS).

Records with an inconclusive call do not appear. Some compounds were tested as several samples or in several runs, with calls that do not always agree. Active and inactive are the calls of the source. The calls were made as follows, unless noted: active = hit-call score of the fitted dose curve at least 0.9, where 1 is the maximum; inactive = score below 0.9.

The nature of assay [1]: ATG_FoxO_CIS: Attagene CIS-FACTORIAL HepG2 Assay for human Forkhead box O (FoxO) (AID 2282943). As to conditions: HepG2 Attagene cis-reporter, FoxO element, mRNA; actives raise or lower the signal. The method, boiled down: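 HepG2 cells transiently transfected with cis-element-driven reporter units report endogenous FoxO activity. After 24 h chemical exposure, reporter mRNA quantified by RT-PCR, fluorescent labeling, HpaI digestion and capillary electrophoresis; bidirectional fit versus DMSO.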

Assay [2] is described as follows: ATG_GRE_CIS: Attagene CIS-FACTORIAL HepG2 Assay for human Glucocorticoid Response Elements (GRE) (AID 2282947). The note with it: HepG2 GRE cis-reporter, Attagene multiplex mRNA; actives raise or lower the signal. The method, boiled down: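 Read-out: fluorescent reporter-transcript fragments separated by capillary electrophoresis after RT-PCR. Transiently transfected HepG2 cells carrying cis-element-driven reporter units were dosed for 24 h; gain or loss of signal fitted against DMSO control.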

Assay [3] can be described thus: ATG_SREBP_CIS: Attagene CIS-FACTORIAL HepG2 Assay for human Sterol Regulatory Element Binding (SREBP) (AID 2282962). The note with it: HepG2 Attagene cis-factorial SREBP reporter, mRNA; actives raise or lower the signal. In short, it runs like this: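 Readout: fluorescent reporter-transcript peaks resolved by capillary electrophoresis after RT-PCR. Cells were human HepG2 carrying transfected cis-promoter reporter constructs, dosed for 24 h. Gain or loss of signal was fitted against DMSO controls.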

Assay [4] can be described thus: ATG_M_06_TRANS: Attagene TRANS-FACTORIAL HepG2 Assay for M06 Transcription Factor (Internal Marker) (AID 2282983; active = hit-call score of the fitted dose curve at least 0.9, where 1 is the maximum;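 also: reporter transcript level by RT-PCR then capillary electrophoresis fluorescence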). As to conditions: HepG2 Attagene TRANS M06 internal marker reporter. In short, it runs like this:
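In this multiplexed HepG2 system, compounds are incubated 24 h with cells carrying GAL4-UAS reporter units. Reporter RNA is amplified and resolved by capillary electrophoresis, and induction is scored against DMSO.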

The target in assay [5] is Nuclear receptor subfamily 1 group I member 2 (Homo sapiens) (UniProt O75469). As to the kind of experiment: ATG_PXR_TRANS: Attagene TRANS-FACTORIAL HepG2 Assay for human Pregnane X Receptor (PXR) (AID 2283008; active = hit-call score of the fitted dose curve at least 0.9, where 1 is the maximum). The method, boiled down:
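Trans-factorial format: exogenous NR-Gal4 fusion activity, not endogenous factor, in transfected human HepG2 liver cells. After 24 h dosing, RNA isolated, reverse-transcribed, amplified and resolved by capillary electrophoresis; induction scored versus DMSO.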

Read-out in assay [6]: Interleukin-8 (IL8), CXCL8 (gene 3576)
The assay can be described thus: BSK_3C_IL8: BioMAP Diversity Plus: 3C Assay for Interleukin-8 (IL8) Biomarker Activity (AID 2283020). The note with it: primary human endothelial cells (HUVEC); actives raise or lower the signal. In short, it runs like this:
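Using DMSO-treated wells as the baseline, bidirectional curve fitting was applied to ELISA-measured IL-8 from human umbilical vein endothelial cultures sampled 24 h after compound addition.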

Read-out in assay [7]: Thrombomodulin, THBD (gene 7056)
As to the kind of experiment: BSK_3C_Thrombomodulin: BioMAP Diversity Plus: 3C Assay for Thrombomodulin Biomarker Activity (AID 2283029). The note with it: primary human endothelial cells (HUVEC); actives raise or lower the signal. The method, boiled down:
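In a multiplexed primary-cell system, human umbilical vein endothelium received chemical and was assayed 24 h later for thrombomodulin by ELISA. Parallel cultures were SRB-stained (0.1% SRB after 10% TCA fixation, read at 560 nm) to flag cytotoxicity.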

Read-out in assay [8]: Urokinase-type plasminogen activator receptor (uPAR), PLAUR (gene 5329)
As to the kind of experiment: BSK_4H_uPAR: BioMAP Diversity Plus: 4H Assay for Urokinase-type plasminogen activator receptor (uPAR) Biomarker Activity (AID 2283030). The note with it: primary human endothelial cells (HUVEC); actives raise or lower the signal. The method, boiled down:
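Primary human umbilical vein endothelial cells were exposed to chemical for 24 h before cell-surface uPAR was quantified by ELISA. Activity was fitted bidirectionally against the DMSO negative control baseline.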

Read-out in assay [9]: Vascular endothelial growth factor receptor 2 (Homo sapiens) (UniProt P35968)
As to the kind of experiment: BSK_4H_VEGFRII: BioMAP Diversity Plus: 4H Assay for Vascular endothelial growth factor receptor 2 (VEGFR2) Biomarker Activity (AID 2283031). The note with it: primary human endothelial cells (HUVEC); actives raise or lower the signal. The method, boiled down: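 Primary human umbilical vein endothelial cells in the BioMAP 4H system were dosed with test chemical, and 24 h later VEGFRII was measured by ELISA. Activity was fitted bidirectionally against DMSO as negative control and baseline.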

Read-out in assay [10]: Monokine induced gamma interferon (MIG), CXCL9 (gene 4283)
The assay can be described thus: BSK_CASM3C_MIG: BioMAP Diversity Plus: CASM3C Assay for Monokine induced gamma interferon (MIG) Biomarker Activity (AID 2283048).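 Also: MIG protein level measured by ELISA.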 As to conditions: primary human coronary artery smooth muscle cells; actives raise or lower the signal.

Read-out in assay [11]: serum amyloid A (SAA), SAA1 (gene 6288)
The assay can be described thus: BSK_CASM3C_SAA: BioMAP Diversity Plus: CASM3C Assay for serum amyloid A (SAA) Biomarker Activity (AID 2283049).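 Also: SAA protein level quantified by ELISA.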 As to conditions: primary human coronary artery smooth muscle cells; actives raise or lower the signal.

Read-out in assay [12]: Thrombomodulin, THBD (gene 7056)
The assay can be described thus: BSK_CASM3C_Thrombomodulin: BioMAP Diversity Plus: CASM3C Assay for Thrombomodulin Biomarker Activity (AID 2283051).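 Also: thrombomodulin protein level measured by ELISA 24 h after dosing.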 As to conditions: primary human coronary artery smooth muscle cells; actives raise or lower the signal.

Read-out in assay [13]: Vascular cell adhesion molecule 1 (VCAM1), VCAM1 (gene 7412)
As to the kind of experiment: BSK_CASM3C_VCAM1: BioMAP Diversity Plus: CASM3C Assay for Vascular cell adhesion molecule 1 (VCAM1) Biomarker Activity (AID 2283055).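 Also: VCAM-1 protein level quantified by ELISA on the cells.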 The note with it: primary human coronary artery smooth muscle cells; actives raise or lower the signal.

Read-out in the next assay: CD40, CD40 (gene 958)
As to the kind of experiment: BSK_SAg_CD40: BioMAP Diversity Plus: SAg Assay for CD40 Biomarker Activity (AID 2283088). As to conditions: primary human HUVEC with PBMC; actives raise or lower the signal. The method, boiled down: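 Human umbilical vein endothelial cells co-cultured with PBMC; CD40 levels measured by ELISA with fluorescence read-out 24 h after chemical dosing. Gain or loss of signal fitted bidirectionally against DMSO baseline.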

Read-out in assay [14]: Collagen I, COL1A1 (gene 1277)
As to the kind of experiment: BSK_hDFCGF_CollagenI: BioMAP Diversity Plus: hDFCGF Assay for Collagen I Biomarker Activity (AID 2284250). As to conditions: primary human foreskin fibroblasts. In short, it runs like this:
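Readout: Collagen I by ELISA after 24 h compound treatment of primary human foreskin fibroblasts. Endpoint analysed for increases relative to DMSO; total protein by SRB in parallel wells flagged cytotoxicity.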

Assay [15] in a line: ACEA_ER_AUC_viability: ACEA Biosciences xCELLigence Real-Time Cell Analysis on Estrogen Receptor Agonism for Viability (AID 2283782; active = hit-call score of the fitted dose curve at least 0.9, where 1 is the maximum;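 also: hit means loss of impedance signal meaning reduced cell growth or viability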). In short, it runs like this: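 Read-out: real-time electrical impedance (RT-CES) area under curve, loss of signal taken as reduced viability, normalized to DMSO baseline. T-47D cells, charcoal-stripped serum medium, compounds up to 100 uM final, continuous exposure, 80 h.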

Assay [16] is described as follows: ATG_GLI_CIS: Attagene CIS-FACTORIAL HepG2 Assay for human Zinc Finger Protein GLI1 (AID 2282945). As to conditions: HepG2, Attagene cis-factorial reporter mRNA, GLI element; actives raise or lower the signal. The method, boiled down: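 Transiently transfected HepG2 cells report endogenous transcription factor activity via cis-element-driven reporter units. After 24 h compound exposure, reporter mRNA was measured by RT-PCR with capillary electrophoresis; bidirectional fitting against DMSO baseline.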

The target of assay [17] is Signal transducer and activator of transcription 3 (Homo sapiens) (UniProt P40763). The assay can be described thus: ATG_STAT3_CIS: Attagene CIS-FACTORIAL HepG2 Assay for human Signal Transducer and Activator of Transcription 3 (STAT3) (AID 2282963). As to conditions: HepG2, Attagene cis-factorial STAT3 reporter transcription; actives raise or lower the signal. In short, it runs like this:
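Readout: fluorescent reporter mRNA fragments resolved by capillary electrophoresis. Setup: HepG2 transfected with MRTUs reporting endogenous transcription-factor activity, dosed 24 h. Gain or loss of signal fitted bidirectionally against DMSO control.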

Assay [18] can be described thus: ATG_Oct_MLP_CIS: Attagene CIS-FACTORIAL HepG2 Assay for human Octamer-Binding Transcription Factor (Oct) (AID 2282993). As to conditions: HepG2 Attagene cis-factorial Oct reporter, mRNA; actives raise or lower the signal. The method, boiled down:
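Cells of the HepG2 line express promoter-controlled reporter sequences whose mRNA levels, after 24 h treatment, are measured by RT-PCR and capillary electrophoresis. Increases and decreases are scored relative to DMSO.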

The target of assay [19] is human Peroxisome Proliferator-activated Receptor alpha (PPARa), PPARA (gene 5465) (UniProt Q07869). The assay can be described thus: ATG_PPARa_TRANS: Attagene TRANS-FACTORIAL HepG2 Assay for human Peroxisome Proliferator-activated Receptor alpha (PPARa) (AID 2283001; active = hit-call score of the fitted dose curve at least 0.9, where 1 is the maximum). In short, it runs like this:
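Transient HepG2 transfection, GAL4-UAS reporters, NR-Gal4 chimeras; 24 h compound exposure. Readout: reporter transcripts by RT-PCR, 6-FAM primer extension, HpaI digest, capillary electrophoresis. Positive direction vs DMSO baseline.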

Chain of Nuclear receptor subfamily 1 group I member 2 (Homo sapiens) (O75469 whole entry, looked up, the tested form may be a part): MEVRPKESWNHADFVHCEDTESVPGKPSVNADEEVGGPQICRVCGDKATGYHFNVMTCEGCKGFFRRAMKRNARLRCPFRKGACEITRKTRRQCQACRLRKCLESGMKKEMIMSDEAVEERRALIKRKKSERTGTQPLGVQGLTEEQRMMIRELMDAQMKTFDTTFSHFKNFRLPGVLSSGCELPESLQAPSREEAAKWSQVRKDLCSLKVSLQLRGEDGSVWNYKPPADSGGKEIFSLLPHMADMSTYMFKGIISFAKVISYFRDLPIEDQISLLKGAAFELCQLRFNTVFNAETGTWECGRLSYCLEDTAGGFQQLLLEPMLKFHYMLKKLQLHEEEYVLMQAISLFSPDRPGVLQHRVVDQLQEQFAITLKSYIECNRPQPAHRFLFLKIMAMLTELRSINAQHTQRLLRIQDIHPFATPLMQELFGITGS
Chain of Signal transducer and activator of transcription 3 (Homo sapiens) (P40763 whole entry, looked up, the tested form may be a part): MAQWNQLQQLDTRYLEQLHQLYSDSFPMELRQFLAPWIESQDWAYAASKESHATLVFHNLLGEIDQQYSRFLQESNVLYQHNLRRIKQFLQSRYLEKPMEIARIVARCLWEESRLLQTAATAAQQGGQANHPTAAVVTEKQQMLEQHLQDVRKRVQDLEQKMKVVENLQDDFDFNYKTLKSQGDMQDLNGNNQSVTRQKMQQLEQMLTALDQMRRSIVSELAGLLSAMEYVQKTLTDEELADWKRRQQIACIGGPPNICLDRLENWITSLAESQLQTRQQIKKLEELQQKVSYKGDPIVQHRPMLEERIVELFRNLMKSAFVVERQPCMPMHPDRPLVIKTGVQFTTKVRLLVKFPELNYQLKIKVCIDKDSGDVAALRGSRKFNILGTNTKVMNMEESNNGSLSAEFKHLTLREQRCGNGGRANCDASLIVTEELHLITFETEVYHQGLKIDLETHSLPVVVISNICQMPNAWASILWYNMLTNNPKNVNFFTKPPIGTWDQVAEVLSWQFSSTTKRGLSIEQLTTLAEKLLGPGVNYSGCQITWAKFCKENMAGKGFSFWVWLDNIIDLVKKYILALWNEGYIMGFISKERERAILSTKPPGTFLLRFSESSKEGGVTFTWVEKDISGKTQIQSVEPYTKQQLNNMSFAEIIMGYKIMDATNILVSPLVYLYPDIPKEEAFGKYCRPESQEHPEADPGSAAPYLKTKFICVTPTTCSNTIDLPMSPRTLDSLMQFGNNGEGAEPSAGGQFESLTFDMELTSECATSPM
Chain of human Peroxisome Proliferator-activated Receptor alpha (PPARa), PPARA (gene 5465) (Q07869 whole entry, looked up, the tested form may be a part): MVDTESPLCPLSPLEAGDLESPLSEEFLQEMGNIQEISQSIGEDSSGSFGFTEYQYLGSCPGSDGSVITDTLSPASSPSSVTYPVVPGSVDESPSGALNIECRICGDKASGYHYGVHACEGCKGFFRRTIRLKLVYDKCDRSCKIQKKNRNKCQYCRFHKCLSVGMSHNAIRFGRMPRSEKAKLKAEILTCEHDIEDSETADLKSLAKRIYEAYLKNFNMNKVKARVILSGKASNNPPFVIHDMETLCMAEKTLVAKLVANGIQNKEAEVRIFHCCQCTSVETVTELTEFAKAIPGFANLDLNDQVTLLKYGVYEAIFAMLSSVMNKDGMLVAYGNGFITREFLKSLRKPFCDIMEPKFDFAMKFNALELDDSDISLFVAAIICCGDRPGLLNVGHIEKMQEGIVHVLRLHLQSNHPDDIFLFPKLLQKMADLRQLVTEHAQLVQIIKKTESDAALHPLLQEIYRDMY

`CC/C=C/CCO`: the molecule was called inactive in assay [1], in assay [2], in assay [3], in [4] and in assay [5].

A word on the AC50: it is the midpoint of the concentration-response curve, whichever way the signal moves. Regarding `Cc1c(C(N)=O)cc([N+](=O)[O-])cc1[N+](=O)[O-]`, the result in assay [6], in assay [7], in assay [8], in assay [9], in assay [10] and in assay [11] was inactive. In addition, the outcome was “inactive” in assay [12]; “inactive” in assay [13]; “inactive” with CD40, CD40 (gene 958); “inactive” in [14]. Moreover, in the assay with CD40, CD40 (gene 958), the AC50 is 32.4 µM (active).

`COc1ccc(COC=O)cc1`: the result in assay [15] was inactive.

With `Oc1ccc(Oc2ccccc2)cc1`, the call in [1], in [16], in assay [3], in assay [17], in [4] and in assay [18] was inactive. Besides, the outcome in assay [19] and in assay [5] was inactive.

Turning to `CCC[Si](OC(C)=O)(OC(C)=O)OC(C)=O`, the outcome in [6], in assay [7], in assay [8], in assay [9], in [10] and in assay [11] was inactive. In addition, the outcome is “inactive” in [12]; “inactive” in [13]; “inactive” in the assay with CD40, CD40 (gene 958); “inactive” in assay [14].

As to `CCO[Si](OCC)(OCC)c1ccccc1`, the call in assay [1], in assay [16], in assay [2], in assay [3], in assay [17] and in assay [4] was inactive. The call in [18], in assay [19], in assay [5] and in assay [15] was inactive.

Regarding `N#CCN(CC#N)CCN(CC#N)CC#N`, the molecule was called inactive in assay [1], in assay [16], in assay [2], in assay [3], in assay [17] and in [4]. In addition, the outcome in assay [18], in assay [5] and in [15] was inactive.

For `COc1cc(CNC(=O)CCCC/C=C/C(C)C)ccc1O`, the result in [6], in assay [7], in assay [8], in [9], in [10] and in assay [11] was inactive. Further, the outcome in [12] is “inactive”; in [13], “inactive”; with CD40, CD40 (gene 958), “inactive”; in assay [14] it was “inactive”. In addition, the AC50 in [7] is 15.1 µM (active); in the assay with CD40, CD40 (gene 958) it was 20 µM (active).
